Test results reported in PubChem BioAssay (NCATS).
Inconclusive results are not listed. Calls of active or inactive are those of the source. Unless noted, calls come from the whole dose curve; as a rule, active = well fitted curve in the direction sought with a large enough effect; inconclusive = small, poorly fitted or top-dose-only effect, or another doubt; inactive = no such curve, though single readings can be large; an effect the other way counts as inactive or inconclusive.

Columns and labels:
[1] = biological target: Aldehyde dehydrogenase, mitochondrial (Homo sapiens) (UniProt P05091); assay: qHTS for Inhibitors of the Aldehyde Dehydrogenase Family (ALDH2) Confirmatory screens (AID 2061303; active = well fitted inhibition curve with a large enough effect; title and protocol of this record describe different tests; note: nearly all actives have a fitted effect of over 45% in size; note: potency is the fitted concentration of half-maximal effect)
[2] = biological target: Aldehyde dehydrogenase, mitochondrial (Homo sapiens) (UniProt P05091); assay: qHTS for Inhibitors of the Aldehyde Dehydrogenase Family (ALDH2) Primary screen (AID 2061308); note: nearly all actives have a fitted effect of over 55% in size; note: potency is the fitted concentration of half-maximal effect
[3] = biological target: Retinaldehyde dehydrogenase 3 (Homo sapiens) (UniProt P47895); assay: qHTS for Inhibitors of the Aldehyde Dehydrogenase Family (ALDH1A3) Confirmatory screens (AID 2061311); note: nearly all actives have a fitted effect of over 60% in size; note: potency is the fitted concentration of half-maximal effect
[4] = biological target: Retinal dehydrogenase 2 (Homo sapiens) (UniProt O94788); assay: qHTS for Inhibitors of the Aldehyde Dehydrogenase Family (ALDH1A2) Confirmation screens (AID 2061314); note: nearly all actives have a fitted effect of over 65% in size; note: potency is the fitted concentration of half-maximal effect
[5] = biological target: Retinaldehyde dehydrogenase 3 (Homo sapiens) (UniProt P47895); assay: qHTS for Inhibitors of the Aldehyde Dehydrogenase Family (ALDH1A3) Primary screen (AID 2061315)
[6] = biological target: Aldehyde dehydrogenase 1A1 (Homo sapiens) (UniProt P00352); assay: qHTS for Inhibitors of the Aldehyde Dehydrogenase Family (ALDH1A1) Confirmatory screens (AID 2061316); note: nearly all actives have a fitted effect of over 65% in size; note: potency is the fitted concentration of half-maximal effect

Measured: Potency

O=C(Nc1cncc(NC(=O)c2cccs2)c1)c1cccs1
active: [3] 28.3 µM
inactive: all other assays above

Cc1cc(C)nc(NC(=S)N2CCN(c3cccc4ccncc34)CC2)c1
active: [1] 12.7 µM | [2] 3.16 µM | [3] 11.3 µM | [4] 10.1 µM | [6] 4 µM

O=C1CCCC2=C1C(c1[nH]ncc1Cl)NC(=NCc1ncc[nH]1)N2 (centres undefined)
inactive: all assays above

Cc1c(P(=O)(c2ccccc2)c2ccccc2)c2ccccc2n1C
active: [3] 7.12 µM | [6] 10.1 µM
inactive: all other assays above

Brc1ccc(-c2csc(N3CCC(c4nn[nH]n4)CC3)n2)cc1
not listed: [6]
inactive: all other assays above

COc1ccc([N+](=O)[O-])c(S(=O)(=O)c2ccccc2)n1
active: [1] 17.8 µM | [2] 4.47 µM | [3] 5.65 µM | [4] 15.8 µM | [6] 2.01 µM

NC(=O)C1CCN(c2nc(-c3ccc(Cl)cc3)cs2)CC1
inactive: all assays above

NC(=O)C1CCN(c2ncc(-c3cccc(N4CCCC4)c3)s2)CC1
inactive: [2] | [5]
active: [1] 12.7 µM | [3] 7.98 µM | [4] 11.3 µM | [6] 3.57 µM

O=C1CC(c2ccccc2)CC2=C1C1(CCCC1)N=C(Nc1nc3ccccc3o1)N2 (centres undefined)
inactive: all assays above

NC(=O)C1CCN(c2ncc(-c3cccc(N4CCOCC4)c3)s2)CC1
active: [6] 6.34 µM
inactive: all other assays above

COc1cccc(-c2no[n+]([O-])c2C#N)c1
active: [4] 10.1 µM
inactive: all other assays above

Clc1ncoc1-c1c[nH]c2ccccc12
not listed: [6]
inactive: all other assays above

C#Cc1nc(Nc2cccc(Cl)c2)nc(NC2CCCC2)n1
inactive: [2] | [5]
active: [1] 31.6 µM | [3] 14.1 µM | [4] 8.91 µM

CC(C)(C)OC(=O)NC1CCN(c2nc(-c3ccc(Br)cc3)cs2)CC1
inactive: all assays above

COc1ccc(C2=Nn3c(nnc3-c3ccccc3O)SC2)cc1
not listed: [6]
inactive: all other assays above

CN1CCN(c2cccc(CNc3nn4c(=O)c5ccccc5nc4s3)c2)CC1
active: [4] 25.2 µM
not listed: [6]
inactive: all other assays above

N#CC1CCN(c2nc(-c3ccc(Br)cc3)cs2)CC1
not listed: [6]
inactive: all other assays above

O=C1Nc2ccccc2/C1=C\c1ccc(O)c(F)c1
inactive: [5] | [6]
active: [1] 0.224 µM | [2] 2.51 µM | [3] 15.8 µM | [4] 5.65 µM

N#CN1CCC(NS(=O)(=O)c2ccc(F)cc2)CC1
inactive: all assays above

O=C(CN1C(=O)CC(c2ccco2)Sc2ccccc21)Nc1ccccc1F (centres undefined)
active: [6] 2.52 µM
inactive: all other assays above

CC(=O)NC(c1ccco1)c1cc(Cl)c2ccc(N3CCCCC3)nc2c1O (centres undefined)
active: [1] 10.1 µM | [3] 11.3 µM | [4] 1.59 µM | [6] 2.25 µM
inactive: [2] | [5]

FC(F)(F)c1cc(-c2ccc(CNc3nc(-c4ccncc4)nc4ccccc34)cc2)ccn1
inactive: [2] | [5]
active: [1] 8.91 µM | [3] 2.52 µM | [4] 10 µM

N#Cc1cc(C2=Nc3ccc(Br)cc3NC(=O)C2)ccn1
inactive: all assays above

NC(=O)C1CCN(c2nc(-c3ccc(F)cc3)cs2)CC1
not listed: [6]
inactive: all other assays above

CCc1nc2c(sc3nc4c(cc32)COC(C)(C)C4)c(=O)n1Cc1ccco1
inactive: [2]
active: [1] 6.34 µM | [3] 7.98 µM | [4] 7.12 µM | [6] 0.634 µM

COc1cc(O)c(C(CC(=O)N2CCCC(C(C)C)C2)c2ccc3c(c2)OCO3)c(OC)c1 (centres undefined)
not listed: [6]
inactive: all other assays above

Cc1cnc(-c2ccccc2C(C)C)nc1NCC1CN(c2cccnc2)C1
active: [1] 11.3 µM | [3] 11.3 µM | [4] 2.52 µM | [6] 8.96 µM
inactive: [2] | [5]

O=S(=O)(Nc1cc(O)cc2cccnc12)c1ccc(Cl)s1
active: [1] 8.96 µM | [2] 0.631 µM | [3] 0.504 µM | [4] 2.01 µM | [6] 4 µM

O=C1c2ccccc2NC(c2ccc(-c3ccccc3F)o2)N1O (centres undefined)
inactive: [3] | [5]
active: [1] 11.3 µM | [2] 8.91 µM | [4] 25.2 µM

Cc1cc(C)nc(NC(=S)N2CCN(c3ccc4nsnc4c3)CC2)c1
active: [1] 8.96 µM | [2] 7.94 µM | [3] 1.13 µM | [4] 6.34 µM | [6] 1.79 µM

Cc1cnc(-c2ccccc2C(C)O)nc1NCC1CCN(c2cccnc2)CC1 (centres undefined)
active: [4] 12.7 µM
not listed: [6]
inactive: all other assays above

Cc1cc(C=CC#N)cc(C)c1Nc1nc(Nc2ccc3c(c2)CCC3)c2[nH]cnc2n1
not listed: [6]
inactive: all other assays above

O=C1Nc2ccccc2/C1=C\c1ccc(C(=O)O)cc1
inactive: all assays above

COc1ccc([N+](=O)[O-])c(S(=O)(=O)c2ccc(Cl)cc2)n1
active: [1] 5.04 µM | [2] 1.78 µM | [3] 10 µM | [4] 15.8 µM | [6] 1.27 µM

O=C(Nc1cncc(O)c1)c1cccs1
active: [1] 12.7 µM | [3] 12.7 µM | [4] 2.25 µM
inactive: [2] | [5]

NC(=O)C1CCN(c2nc(-c3ccc4occc(=O)c4c3)cs2)CC1
inactive: [1] | [2] | [4] | [5]

Cc1nnc(CN(C)c2ncnc3ccc(-c4ccc5c(c4)OCO5)cc23)o1
active: [3] 20.1 µM | [6] 14.2 µM
inactive: [1] | [2] | [5]

Nc1ncc(-c2cccc(-c3nn4c(=O)cc(N5CCNCC5)nc4s3)c2)cn1
active: [1] 14.2 µM | [4] 11.3 µM
inactive: [2] | [5]
